CYP2C9 activ: increases human cytochrome P450 2C9 activity; P11712; recombinant CYP2C9, luciferin-H conversion, luminescence; stronger effect = higher value; factor 1 = untreated enzyme, 0 = blocked; activation factor at 5 µM; hit rate 1.4% among 96,000;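 active means activation factor of 2 or more for CYP2C9 at a 5 µM dose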;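 further: 0 = sulfaphenazole-blocked wells and 1 = vehicle-only wells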
CYP2C19 act: activators of human cytochrome P450 2C19. activation factor at 5 µM. recombinant CYP2C19, luciferin-H EGE luminescence; stronger effect = higher value; 0 = fully inhibited enzyme, 1 = untreated enzyme. P33261. 96,000 tested, under 10 active;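 active means activation factor of at least 2 at 5 µM in the primary screen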;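 further: 0 = wells with 2.5 mM tranylcypromine and 1 = vehicle-only wells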
Target sequence (P33261 whole entry, looked up): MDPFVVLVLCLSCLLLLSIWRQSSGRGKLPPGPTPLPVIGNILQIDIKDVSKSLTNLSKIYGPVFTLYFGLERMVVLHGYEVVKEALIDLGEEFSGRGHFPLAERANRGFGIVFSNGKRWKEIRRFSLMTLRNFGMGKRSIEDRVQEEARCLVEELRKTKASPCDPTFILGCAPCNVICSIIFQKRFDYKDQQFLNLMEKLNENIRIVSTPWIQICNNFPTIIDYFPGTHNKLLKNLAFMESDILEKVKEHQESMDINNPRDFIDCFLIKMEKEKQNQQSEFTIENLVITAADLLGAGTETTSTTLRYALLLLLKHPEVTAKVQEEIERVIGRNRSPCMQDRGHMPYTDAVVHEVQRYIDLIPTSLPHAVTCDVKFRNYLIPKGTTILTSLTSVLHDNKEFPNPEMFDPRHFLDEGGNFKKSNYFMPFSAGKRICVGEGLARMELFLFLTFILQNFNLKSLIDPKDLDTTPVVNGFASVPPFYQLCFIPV
CYP2C9 inhib: blocks human cytochrome P450 2C9; P11712; CYP2C9 Supersomes, luciferin-H conversion, luminescence; inhibition, % at 5 µM; hit rate 20% among 96,000;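 active means blocking of liver enzyme CYP2C9 beyond about 50% at 5 µM, limit read from the data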
PLAP act: activates human placental alkaline phosphatase; P05187; hit rate 1.2% among 96,000; purified PLAP enzyme, luminescent substrate read-out; stronger effect = higher value; activation fold at 20 µM; in the data active means activation fold above about 2
CYP2C19 inh: blocks human cytochrome P450 2C19 | P33261 | CYP2C19 Supersomes, luciferin-H EGE luminescence, 30 min | inhibition, % at 5 µM | hit rate 21% among 96,000;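 active means CYP2C19 inhibition above a set limit at 5 µM in the primary screen, cut at about 50% in these data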;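 further: plate controls were negative control wells for no effect and 2.5 mM tranylcypromine positive control for full effect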
Active calls of the source: *. In the library only some 31% were active in any assay of this set; here they are far more common.

SMILES	CYP2C9 activ	CYP2C19 act	CYP2C9 inhib	PLAP act	CYP2C19 inh
CCCOc1ccc(C(=O)NC(=S)Nc2nc(C)c(C(=O)N(C)C)s2)cc1	0.6	0.4	43	1.4	63*
COC(=O)CSc1nc(N)c(C#N)c(C(C)C)c1C#N	0.5	0.4	48	1.1	59*
COP(=O)(/C=C/c1ccccc1)C(O)c1ccc(F)cc1 (stereo not given)	1.2	0.7	-19	0.8	29
COc1ccc(C)cc1Nc1cc(C)nc2nc(C)nn12	0.9	0.9	7	1.6	9
CSCCC(NC(=O)c1c(C)oc2c1CCCC2)C(=O)O (stereo not given)	1.1	1.2	-8	1.2	-17
COc1ccccc1-n1nnnc1SCc1ccccc1	0.7	0.2	27	0.7	75*
Cc1cc(Nc2ccc(F)cc2Cl)n2ncnc2n1	1	1.2	-4	1.7	-21
COc1ccccc1C(=O)NCc1ccc2c(c1)OCO2	0.5	0	52*	0.9	95*
CCOC(=O)COc1ccc(S(=O)(=O)N2CCN(C(=O)OCC)CC2)cc1	0.7	0.7	32	1.5	34
CC(C)c1ccc(C2NC(C(=O)O)CS2)cc1 (stereo not given)	0.9	1	8	2*	-3
COCCNC(=O)c1ccccc1NS(=O)(=O)c1ccc(Br)s1	0.1	0.3	91*	1.4	72*
CS(=O)(=O)N(CCc1ccccc1)CC(=O)Nc1ccc2c(c1)OCO2	0.6	0.8	36	1	15
CCOc1ccc(C(C)=O)cc1N1C(=O)C2C3C=CC(C3)C2C1=O (stereo not given)	1	1	-5	1	1
CC(=O)Nc1ccc(S(=O)(=O)N2CCSC2c2ccc(C)cc2)cc1 (stereo not given)	0.4	0.8	55*	0.9	20
O=C(NCc1ccco1)c1ccc(=O)oc1	1.1	1	-13	1	-3
COc1ccc(S(=O)(=O)Nc2ccc(Oc3ncccn3)c(Cl)c2)cc1	0	0	98*	1.3	100*
CCOc1ccc(C2CC(c3ccccc3C)n3nc(N)nc3N2)cc1 (stereo not given)	1	0.8	4	1.2	25
COC(=O)C1=C(C)NC(C)=C(C(=O)OC)C1c1ccc2ccccc2n1	0.5	0.2	50*	1	77*
C/C(=N\Nc1nccnc1Cl)c1ccc([N+](=O)[O-])cc1	0.9	0.9	10	1	14
N#Cc1ccc(Oc2cccc(C(=O)O)c2)cc1C#N	1.1	1.1	-6	0.9	-6
Cc1ccc(C(=O)N/C(=C\c2ccco2)C(=O)NCCCn2ccnc2)cc1C	0.3	0.2	71*	1.3	79*
O=C(NC(Cc1ccccc1)c1ccc2c(c1)OCCCO2)c1ccccc1 (stereo not given)	0.3	0.7	65*	0.9	31
CCOc1ccc(-c2nnn(CCC(=O)O)n2)cc1OC	1	1	5	1.2	0
CCn1nnnc1-c1ccc(OC)c(S(=O)(=O)N2CCCCC2)c1	0.8	1	22	1	-1
CCCNC(=O)NC(=O)CSc1nc2ccccc2n1CC(C)C	0.5	0.1	53*	1.5	88*
SMILES	CYP2C9 activ	CYP2C19 act	CYP2C9 inhib	PLAP act	CYP2C19 inh
COC(=O)c1cc(NC(=O)CCc2c(C)nc3ncnn3c2C)cc(C(=O)OC)c1	0.8	0.9	19	1	12
Cc1nn(Cc2ccccc2)c(=O)n1N(C)c1ncc(C(F)(F)F)cc1Cl	0.9	0.3	10	1.5	67*
CCNc1nc(N2CCCCC2)nc(-n2nnc(C(=O)OCC)c2C)n1	0.8	0.8	18	1.3	19
O=C(NCc1ccccc1)c1ccc(CN(c2ccccn2)S(=O)(=O)c2ccccc2)cc1	0.6	1	40	1.5	1
CCOC(=O)c1c(-c2ccccc2)nnn1-c1nc(OC)nc(N2CCOCC2)n1	0.7	0.8	26	1.3	19
Cc1cn(Cc2ccccc2)c(=O)[nH]c1=O	0.9	0.9	9	1	12

Assay outcomes deposited in PubChem by Sanford-Burnham Center for Chemical Genomics.
